An excerpt weighted towards active compounds, which were near 1.2% of everything screened.
Avidin bead fluor: green autofluorescence of compounds with avidin beads – biophysical, 488/530 nm, flow cytometry, artefact control, profiling panel; compound fluorescence 488/530 nm; active compounds read high; fluorescence (KMESF) at 10 µM; actives 0.38% (n = 220,000); in the data active means fluorescence above about 47
GSH fluor: compound fluorescence on glutathione beads, profiling panel, artefact control, biophysical, 488/530 nm, flow cytometry | GSH beads flow cytometry, compound fluorescence 488/530 nm; active compounds read high | fluorescence (KMESF) at 10 µM | actives 0.25% (n = 190,000) | AID 1776, 2009; in the data active means fluorescence above about 89;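 further: glutathione beads carrying GST-tagged Bcl family fusion proteins plus one bare bead set; values are compound well signal with DMSO vehicle wells as background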
RGS16-Gao HTS: modulators of RGS16 binding to Galphao, primary screen, biochemical, human proteins, multiplexed bead flow cytometry; bead-based flow cytometry RGS16-Galphao binding, fluorescence; actives lie on both sides; binding response (% of control), % at 10 µM; actives 0.38% (n = 220,000); AID 1441, 2008;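 further: Galphao activated by GDP with aluminum fluoride before binding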
Target sequence (O15492 whole entry, looked up): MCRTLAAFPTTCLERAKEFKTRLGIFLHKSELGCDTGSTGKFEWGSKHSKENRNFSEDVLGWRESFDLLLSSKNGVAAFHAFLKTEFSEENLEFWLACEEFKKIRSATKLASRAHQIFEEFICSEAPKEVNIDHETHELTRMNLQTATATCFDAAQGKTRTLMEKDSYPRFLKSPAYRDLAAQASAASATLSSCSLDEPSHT
Target sequence (P09471 whole entry, looked up): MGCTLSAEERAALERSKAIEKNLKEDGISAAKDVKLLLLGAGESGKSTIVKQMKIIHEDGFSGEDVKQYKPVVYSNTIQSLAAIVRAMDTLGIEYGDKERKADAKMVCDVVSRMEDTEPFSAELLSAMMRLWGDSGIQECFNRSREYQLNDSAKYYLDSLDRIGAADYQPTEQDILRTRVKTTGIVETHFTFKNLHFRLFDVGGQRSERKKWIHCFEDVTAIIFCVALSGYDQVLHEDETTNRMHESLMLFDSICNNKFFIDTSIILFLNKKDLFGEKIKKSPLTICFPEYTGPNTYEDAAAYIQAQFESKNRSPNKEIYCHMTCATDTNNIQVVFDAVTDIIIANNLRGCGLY
RGS4-Gao reg: modulators of RGS4 binding to Galphao, primary screen, biochemical, multiplexed bead flow cytometry | actives lie on both sides | Guanine nucleotide-binding protein G(o) subunit alpha (Homo sapiens), P09471 | binding response (% of control), % at 10 µM | actives 0.33% (n = 220,000) | AID 1415, 2008; in the data active means binding response below about 49% or above about 150%; inactive means in between;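 further: fluorescent Galphao activated with aluminum fluoride binding bead-coupled RGS4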
RGS7-Gao: RGS7-Galphao binding modulators, primary screen, biochemical, multiplexed bead flow cytometry. Guanine nucleotide-binding protein G(o) subunit alpha (Homo sapiens), P09471. actives 0.35% (n = 220,000). actives lie on both sides. binding response (% of control), % at 10 µM; in the data active means binding response below about 49% or above about 150%; inconclusive means no clear call, values can overlap the other calls; inactive means in between;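 further: fluorescent Galphao held in activated GDP-AlF4 state binding bead-coupled RGS7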
RGS8-Gao reg: RGS8-Galphao binding modulators, primary screen, biochemical, multiplexed bead flow cytometry; AID 1423, 2008; actives 0.34% (n = 220,000); Guanine nucleotide-binding protein G(o) subunit alpha (Homo sapiens), P09471; response (percent of control binding), % at 10 µM; actives lie on both sides; in the data active means response below about 60% or above about 140%; inactive means in between;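 further: Galphao activated as the GDP aluminium fluoride complex binding bead-coupled RGS8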
RGS4-Gao HTS: modulators of RGS–Galpha-o binding, primary screen, biochemical, multiplexed beads, flow cytometry, RGS4/7/8/16/19; shares compounds with RGS16-Gao HTS; multiplexed bead flow cytometry; RGS4–Galpha-o binding response, % at 10 µM; actives 99% (n = 1,600); AID 1504, 2009;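 further: fluorescently labeled Galpha-o bound to GDP with aluminium fluoride binding biotinylated RGS beads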
Biotin-avidin: disruption of biotin probe capture by avidin, counter-screen for RGS protein interaction modulators, biochemical, flow cytometry, bead-based | shares compounds with RGS16-Gao HTS | 1,700 tested, under 10 active | AID 1783, 2009 | inhibition, % at 10 µM | streptavidin beads, fluorescein-biotin binding;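 active means inhibition above 50%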;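 further: median green fluorescence of gated singlet beads compared with DMSO control wells; 0% = DMSO wells and 100% = complete loss of bead fluorescence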
RGS8-Gao single: RGS8-Galphao binding modulators, confirmation, biochemical, multiplexed bead flow cytometry, single concentration; shares compounds with RGS16-Gao HTS; bead-based flow cytometry RGS8-Galphao binding, fluorescence; actives lie on both sides; binding response (% of control), % at 10 µM; actives 3% (n = 1,700); AID 1836, 2009; in the data active means binding response below about 72% or above about 130%; inactive means in between;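 further: Galphao activated as GDP AlF4 complex before binding bead RGS8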
RGS7-Gao confirm: RGS7-Galphao binding modulators, confirmation, biochemical, multiplexed bead flow cytometry, single concentration; bead-based flow cytometry RGS7-Galphao binding; actives lie on both sides; response (percent of control binding), % at 10 µM; shares compounds with RGS16-Gao HTS; actives 7.8% (n = 1,700); AID 1837, 2009; in the data active means response below about 75% or above about 130%; inactive means in between;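 further: fluorescent Galphao activated with GDP and aluminum fluoride binding bead-coupled RGS7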
RGS16-Gao single: modulators of RGS16-Galphao protein binding, confirmation, biochemical, single concentration, multiplexed bead flow cytometry; shares compounds with RGS16-Gao HTS; AID 1838, 2009; response (% of control binding), % at 10 µM; bead-based flow cytometry; actives lie on both sides; actives 4% (n = 1,700); in the data active means response below about 74% or above about 130%; inactive means in between;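 further: Galphao activated as the GDP aluminium fluoride complex binding bead-coupled RGS16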
RGS4-Gao confirm: modulators of RGS4-Galphao protein binding, confirmation, biochemical, single concentration, multiplexed bead flow cytometry; shares compounds with RGS16-Gao HTS; actives lie on both sides; binding response (% of control), % at 10 µM; actives 4% (n = 1,700); AID 1840, 2009; in the data active means binding response below about 74% or above about 130%; inactive means in between
RGS19-Gao single: regulators of RGS19-Galphao binding, confirmation, biochemical, single point, multiplexed bead flow cytometry | shares compounds with RGS16-Gao HTS | bead-based flow cytometry RGS19-Galphao binding; actives lie on both sides | response (percent of control binding), % at 10 µM | actives 5% (n = 1,700) | AID 1841, 2009; in the data active means response below about 50% or above about 160%; inactive means in between;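 further: 100% = no compound control and 0% = blank background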
* = called active by the depositor; ? = inconclusive; . = not tested or not shown; [ ] = another dose, or the depositor's remark. Unless noted, how the calls were made is not given here.

SMILES | Avidin bead fluor | GSH fluor | RGS16-Gao HTS | RGS4-Gao reg | RGS7-Gao | RGS8-Gao reg | Biotin-avidin | RGS8-Gao single | RGS7-Gao confirm | RGS16-Gao single | RGS4-Gao confirm | RGS19-Gao single | others
Cc1c(C(=O)NCc2ccc3c(c2)OCO3)oc2ccccc12 | 4 | 59 | 22.2* | 92.5 | 88.5 | 69.8 | -0.6 | 106.5 | 104.7 | 111.0 | 103.8 | 118.2 | RGS4-Gao HTS=92.5*
O=c1cc(-c2ccccc2F)oc2ccccc12 | 6 | 18 | 94.3 | 96.9 | 94.4 | 98.5 | . | . | . | . | . | .
COc1ccc(-c2ocnc2C(=O)Nc2ccccc2N2CCCCC2)cc1 | 221* | 16 | 112.9 | 127.9 | 229.9*[activator] | 98.8 | . | . | . | . | . | . | RGS4-Gao HTS=127.9*
C/C(=N/NC(=O)c1cccs1)c1cccc(NC(=O)C2CC2)c1 | . | 7 | 95.5 | 96.7 | 97.2 | 100.4 | . | . | . | . | . | .
O=C(NCCCN1CCN(Cc2ccccc2)CC1)C1CCN(S(=O)(=O)N2CCC3(CC2)OCCO3)CC1 | 12 | 18 | 91.8 | 92.8 | ? | 93.8 | . | . | . | . | . | .
O=C(CSc1cccc[n+]1[O-])c1cc(Cl)ccc1Cl | 24 | 28 | 106 | 101 | 98 | 101 | . | . | . | . | . | .
Cc1cc(C(=O)CSc2nc3ccccc3c(=O)[nH]2)c(C)n1C | -1 | 24 | 11.1* | 18.4* | 8.0* | 10.3* | 0.0 | 103.7 | 102.3 | 103.6 | 101.6 | 98.2
CCCC(C(=O)c1ccccc1)n1cncn1 (centres undefined) | 2 | 4 | -9.0* | 69.8 | 77.7 | 80.9 | -1.4 | 100.9 | 101.0 | 101.8 | 101.7 | 100.8 | RGS4-Gao HTS=69.8*
COc1ccc(OC)c(C2=NOC(C(=O)Nc3cccc(C(C)=O)c3)C2)c1 (centres undefined) | 413* | 51 | 118.3 | 156.7*[activator] | 302.7*[activator] | 99.0 | 2.7 | 93.3 | 88.4 | 91.2 | 92.9 | 92.7

Bioassay records as filed in PubChem.
